Here are results for 36 compounds from PubChem BioAssay (Tox21).

Each structure is given as a SMILES string. Values joined by “and” are separate entries in the source; they are usually repeats but may differ in a detail not shown here. Equal entries are not always repeated. Records with an inconclusive call do not appear. Where a call stands in place of a potency, no number is given. Active and inactive are the calls of the source. Calls come from the whole dose curve; as a rule, active = well fitted activation curve with a large enough effect in the repeat runs; inconclusive = weak or mixed curves; inactive = flat fitted curve, though single readings scatter.
Potency is the fitted concentration of half-maximal effect.

The nature of this assay: A CellTox Green Cytotoxicity Assay to monitor cytotoxicity in HepG2 cells - 40 hour (AID 1224879). Note: nearly all actives have a fitted effect of over 40% in size. The conditions noted are these: CellTox Green fluorescence; series mostly up to 76.8 µM. The method in brief:
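HepG2 cells, 600/well, preincubated 5 h with CellTox Green dye, then exposed to Tox21 compounds in DMSO at 37 C for up to 40 h. Dead-cell DNA fluorescence read at the indicated time point.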
Turning to `COP(=S)(OC)Oc1nc(Cl)c(Cl)cc1Cl`, the Potency result is “inactive”.

Take `[O-][Cl+3]([O-])([O-])O`: the Potency result is “inactive”.

Regarding `CCCCC/C=C\C/C=C\C/C=C\C/C=C\CCCC(=O)NCC(=O)O`, the Potency entry is “inactive”.

Take `c1ccc(Nc2ccc(Nc3ccccc3)cc2)cc1`: the Potency entry is “inactive”.

As to `O=Cc1ccccc1`, the Potency entry is “inactive”.

In the case of `N#CC(C#N)=NNc1cccc(Cl)c1`, the Potency is 12.3 µM (active).

`CC[C@H](C)[C@H]1O[C@]2(C=C[C@@H]1C)C[C@@H]1C[C@@H](C/C=C(\C)[C@@H](O[C@H]3C[C@H](OC)[C@@H](O[C@H]4C[C@H](OC)[C@@H](NC)[C@H](C)O4)[C@H](C)O3)[C@@H](C)/C=C/C=C3\CO[C@@H]4[C@H](O)C(C)=C[C@@H](C(=O)O1)[C@]34O)O2`: the Potency is 9.77 µM (active).

As for `Nc1cc(Cl)ccc1Cl`, the Potency result was “inactive”.

In the case of `C1=CCC=C1`, the Potency entry was “inactive”.

Consider `BrCC(Br)(Br)Br`, for which the Potency entry was “inactive”.

`CCC(OC(C)=O)C(CC(C)NC)(c1ccccc1)c1ccccc1` (stereo unspecified): the Potency was 55.4 µM (active).

As for `O=C1C2(Cl)C3(Cl)C4(Cl)C(Cl)(Cl)C5(Cl)C3(Cl)C1(Cl)C5(Cl)C24Cl` (stereo unspecified), the Potency is 21.5 µM (active) and 37.3 µM (active).

On to `O=C1C(Cl)=C(Cl)C(=O)C(Cl)=C1Cl`, for which the Potency was 21.8 µM (active) and 17.4 µM (active).

`CSC(C)(C)/C=N/O`: the Potency result is “inactive”.

Consider `NC(=O)C(Cl)Cl`, for which the Potency entry is “inactive”.

Take `CN(C)CCc1c[nH]c2ccccc12`: the Potency entry is “inactive”.

With `CCCCn1cc[n+](C)c1` (tested in a mixture with another compound), the Potency entry was “inactive”.

On to `CCC(C)c1cccc(C(C)CC)c1O` (stereo unspecified), for which the Potency is 19.5 µM (active).

Turning to `Fc1ccc(C(OCCN2CCN(CCCc3ccccc3)CC2)c2ccc(F)cc2)cc1`, the Potency is 23.9 µM (active).

In the case of `CCN(CC)CCN1C(=O)CN=C(c2ccccc2F)c2cc(Cl)ccc21`, the Potency result was “inactive”.

As to `Nc1ccccc1-c1ccccc1`, the Potency entry is “inactive”.

On to `O=[N+]([O-])c1cc(C(F)(F)F)c(Cl)c([N+](=O)[O-])c1Nc1ncc(C(F)(F)F)cc1Cl`, for which the Potency is 3.89 µM (active).

Take `CCCCn1cc[n+](C)c1.[Cl][Fe-]([Cl])([Cl])[Cl]`: the Potency entry was “inactive”.

In the case of `Nc1nc(N)nc(Cl)n1`, the Potency entry was “inactive”.

`Oc1cccc(Cl)c1Cl`: the Potency result was “inactive”.

`Brc1cccc(-c2ccccc2)c1`: the Potency result was “inactive”.

As for `CCCCCON=O`, the Potency result is “inactive”.

In the case of `CC(=O)C(Cl)C(=O)N(C)C` (stereo unspecified), the Potency result was “inactive”.

Take `Cc1ccn2nc(S(=O)(=O)Nc3c(F)cccc3F)nc2n1`: the Potency result is “inactive”.

Turning to `CN1CCc2cc(Cl)c(O)cc2[C@H]2c3ccccc3CC[C@@H]21`, the Potency result was “inactive”.

For the compound `[C-]1=CC=CC1.[Cl][Zr+2][Cl].c1cc[cH-]c1`, the Potency result is “inactive”.

With `O=c1c2ccccc2c(=O)c2c1cc(Cl)c1[nH]c3c([nH]c12)c(Cl)cc1c(=O)c2ccccc2c(=O)c13`, the Potency result was “inactive”.

Turning to `N#CSCc1ccccc1`, the Potency entry was “inactive”.

Consider `ClC1=C(Cl)[C@]2(Cl)[C@H]3[C@H]([C@@H]4C=C[C@H]3C4)[C@@]1(Cl)C2(Cl)Cl`, for which the Potency was 54.9 µM (active).

Turning to `O=C(N[C@@H]1N=C(c2ccccc2F)c2cccc3c2N(CC3)C1=O)c1cc2ccccc2[nH]1`, the Potency was 9.52 µM (active).

For `CN(C)C(=S)SSC(=S)N(C)C`, the Potency was 216 nM (active) and 275 nM (active) and 134 nM (active).
